Results as given in PMC7862700, “An all-to-all approach to the identification of sequence-specific readers for epigenetic DNA modifications on cytosine”.

The sequences below were run against ELF4 (Homo sapiens, UniProt Q99607 1-663) (assay: DAPPL (digital affinity profiling via proximity ligation, sequencing); 10 mM Tris-HCl pH 7.5, 50 mM NaCl, 1 mM DTT, 4% glycerol, room temperature, 30 min; GST-TFs on glutathione beads, 16-mer random dsDNA library, 0.1% formaldehyde crosslink after washing; high values mean tight binding). Settings: protein: recombinant; tags: N-terminal GST; dsDNA, one strand shown.
ELF4, sequence (Q99607 whole entry, the tested form may be a part): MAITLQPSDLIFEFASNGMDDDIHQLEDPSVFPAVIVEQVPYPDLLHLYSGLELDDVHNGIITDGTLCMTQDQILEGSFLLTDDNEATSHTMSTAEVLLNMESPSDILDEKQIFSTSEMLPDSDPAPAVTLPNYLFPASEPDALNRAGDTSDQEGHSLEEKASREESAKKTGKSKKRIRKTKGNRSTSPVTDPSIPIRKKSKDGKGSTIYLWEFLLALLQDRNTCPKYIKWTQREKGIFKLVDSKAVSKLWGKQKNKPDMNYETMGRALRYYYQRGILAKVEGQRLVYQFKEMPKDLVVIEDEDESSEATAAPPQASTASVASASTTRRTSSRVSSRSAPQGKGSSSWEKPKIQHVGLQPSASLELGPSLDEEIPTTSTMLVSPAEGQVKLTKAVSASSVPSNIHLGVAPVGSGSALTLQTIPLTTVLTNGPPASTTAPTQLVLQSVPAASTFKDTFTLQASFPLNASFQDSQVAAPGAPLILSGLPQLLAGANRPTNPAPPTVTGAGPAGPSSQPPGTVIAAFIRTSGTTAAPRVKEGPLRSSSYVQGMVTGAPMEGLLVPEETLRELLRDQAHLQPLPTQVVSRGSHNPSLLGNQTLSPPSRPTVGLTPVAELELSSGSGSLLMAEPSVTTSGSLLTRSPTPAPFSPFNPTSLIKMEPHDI
Summary of the method: (§1)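 Sequencing on an Illumina NextSeq500 followed washing, crosslinking with 0.1% formaldehyde, proximity ligation (BsaI/T4 ligase, 1 h, 37 °C) and PCR amplification of pools that had been incubated for 30 min at room temperature with 200 nmole of a random double-stranded 16-mer DNA library in Tris/NaCl/DTT/glycerol buffer. Each pool held DNA-barcoded human transcription factors, expressed in yeast as GST fusions and captured on glutathione beads, plus a tag-only sample. Binding signal is a hexamer's read frequency for a factor divided by its frequency in the tag-only sample.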
In the case of TTTTCC, the binding signal is reported as 1.84 fold enrichment (6-mer frequency, TF over GST control). With CGATTA the binding signal was 1.14 fold enrichment (6-mer frequency, TF over GST control). With TATTTT the binding signal was 1.4 fold enrichment (6-mer frequency, TF over GST control). TCCTCG was tested, and the binding signal was 1.51 fold enrichment (6-mer frequency, TF over GST control). GTTGCT was tested, and the binding signal was 1.27 fold enrichment (6-mer frequency, TF over GST control). With TCCGCC the binding signal was 1.55 fold enrichment (6-mer frequency, TF over GST control). TCTCTG was tested, and the binding signal was 1.58 fold enrichment (6-mer frequency, TF over GST control). For TTTAAC, the binding signal was 1.14 fold enrichment (6-mer frequency, TF over GST control). ATTGCA was tested, and the binding signal was 1.19 fold enrichment (6-mer frequency, TF over GST control). ACGTCT was tested, and the binding signal was 1.28 fold enrichment (6-mer frequency, TF over GST control). In the case of TCTACT, the binding signal is reported as 1.34 fold enrichment (6-mer frequency, TF over GST control). TCATCC was tested, and the binding signal was 1.36 fold enrichment (6-mer frequency, TF over GST control). TATCGA was tested, and the binding signal was 1.34 fold enrichment (6-mer frequency, TF over GST control). For CTACTC, the binding signal was 1.37 fold enrichment (6-mer frequency, TF over GST control). With AATTAC the binding signal was 1.24 fold enrichment (6-mer frequency, TF over GST control). For TCTGGC, the binding signal was 1.4 fold enrichment (6-mer frequency, TF over GST control). In the case of CCCGAC, the binding signal is reported as 1.29 fold enrichment (6-mer frequency, TF over GST control). CAAGAT was tested, and the binding signal was 1.18 fold enrichment (6-mer frequency, TF over GST control). In the case of TTAGCA, the binding signal is reported as 1.33 fold enrichment (6-mer frequency, TF over GST control). CATTTG was tested, and the binding signal was 1.26 fold enrichment (6-mer frequency, TF over GST control). In the case of TCTTCT, the binding signal is reported as 1.16 fold enrichment (6-mer frequency, TF over GST control). For AATCCT, the binding signal was 1.27 fold enrichment (6-mer frequency, TF over GST control). For CCCCCT, the binding signal was 1.35 fold enrichment (6-mer frequency, TF over GST control). In the case of ACATCC, the binding signal is reported as 2.28 fold enrichment (6-mer frequency, TF over GST control). With TTTTGT the binding signal was 1.41 fold enrichment (6-mer frequency, TF over GST control). In the case of ACATAA, the binding signal is reported as 1.09 fold enrichment (6-mer frequency, TF over GST control). In the case of TTCTCG, the binding signal is reported as 1.51 fold enrichment (6-mer frequency, TF over GST control). With AAATCT the binding signal was 1.34 fold enrichment (6-mer frequency, TF over GST control). TTCTCC was tested, and the binding signal was 1.51 fold enrichment (6-mer frequency, TF over GST control). With CTTGCG the binding signal was 1.27 fold enrichment (6-mer frequency, TF over GST control). In the case of ACGTTC, the binding signal is reported as 1.42 fold enrichment (6-mer frequency, TF over GST control). For AATTAA, the binding signal was 1.26 fold enrichment (6-mer frequency, TF over GST control). GTTCCT was tested, and the binding signal was 1.6 fold enrichment (6-mer frequency, TF over GST control). For ACTTAT, the binding signal was 1.35 fold enrichment (6-mer frequency, TF over GST control). AATTTA was tested, and the binding signal was 1.21 fold enrichment (6-mer frequency, TF over GST control). With CACGAT the binding signal was 1.34 fold enrichment (6-mer frequency, TF over GST control). For CTCTCT, the binding signal was 1.74 fold enrichment (6-mer frequency, TF over GST control). With GCCTAC the binding signal was 1.26 fold enrichment (6-mer frequency, TF over GST control). GCCTCG was tested, and the binding signal was 1.38 fold enrichment (6-mer frequency, TF over GST control). In the case of AACTAG, the binding signal is reported as 1.19 fold enrichment (6-mer frequency, TF over GST control).

The sequences below were run against T1, ELK4 (Homo sapiens, UniProt P28324-2 1-405) in the same assay as above. Settings: protein: recombinant; tags: N-terminal GST; dsDNA, one strand shown.
T1 sequence: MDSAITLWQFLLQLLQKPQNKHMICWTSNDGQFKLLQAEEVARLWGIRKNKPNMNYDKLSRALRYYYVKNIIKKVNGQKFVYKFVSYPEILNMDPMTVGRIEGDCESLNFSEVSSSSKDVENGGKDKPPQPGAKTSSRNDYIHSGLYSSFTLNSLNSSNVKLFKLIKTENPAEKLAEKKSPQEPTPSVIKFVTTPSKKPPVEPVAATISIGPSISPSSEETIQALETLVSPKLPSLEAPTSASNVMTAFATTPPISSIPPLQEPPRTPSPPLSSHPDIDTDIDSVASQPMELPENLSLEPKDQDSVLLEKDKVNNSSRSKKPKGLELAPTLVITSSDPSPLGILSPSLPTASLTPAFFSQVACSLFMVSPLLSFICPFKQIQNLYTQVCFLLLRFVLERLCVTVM
Summary of the method: as §1
For TTTTCC, the binding signal was 1.62 fold enrichment (6-mer frequency, TF over GST control). In the case of CGATTA, the binding signal is reported as 1.18 fold enrichment (6-mer frequency, TF over GST control). With TATTTT the binding signal was 1.49 fold enrichment (6-mer frequency, TF over GST control). With TCCTCG the binding signal was 1.41 fold enrichment (6-mer frequency, TF over GST control). GTTGCT was tested, and the binding signal was 1.33 fold enrichment (6-mer frequency, TF over GST control). For TCCGCC, the binding signal was 1.45 fold enrichment (6-mer frequency, TF over GST control). TCTCTG was tested, and the binding signal was 1.69 fold enrichment (6-mer frequency, TF over GST control). In the case of TTTAAC, the binding signal is reported as 1.13 fold enrichment (6-mer frequency, TF over GST control). With ATTGCA the binding signal was 1.28 fold enrichment (6-mer frequency, TF over GST control). With ACGTCT the binding signal was 1.12 fold enrichment (6-mer frequency, TF over GST control). TCTACT was tested, and the binding signal was 1.27 fold enrichment (6-mer frequency, TF over GST control). In the case of TCATCC, the binding signal is reported as 1.24 fold enrichment (6-mer frequency, TF over GST control). For TATCGA, the binding signal was 1.37 fold enrichment (6-mer frequency, TF over GST control). CTACTC was tested, and the binding signal was 1.41 fold enrichment (6-mer frequency, TF over GST control). With AATTAC the binding signal was 1.27 fold enrichment (6-mer frequency, TF over GST control). TCTGGC was tested, and the binding signal was 1.44 fold enrichment (6-mer frequency, TF over GST control). CCCGAC was tested, and the binding signal was 1.43 fold enrichment (6-mer frequency, TF over GST control). CAAGAT was tested, and the binding signal was 1.11 fold enrichment (6-mer frequency, TF over GST control). In the case of TTAGCA, the binding signal is reported as 1.33 fold enrichment (6-mer frequency, TF over GST control). With CATTTG the binding signal was 1.26 fold enrichment (6-mer frequency, TF over GST control). For TCTTCT, the binding signal was 1.26 fold enrichment (6-mer frequency, TF over GST control). In the case of AATCCT, the binding signal is reported as 1.33 fold enrichment (6-mer frequency, TF over GST control). CCCCCT was tested, and the binding signal was 1.58 fold enrichment (6-mer frequency, TF over GST control). For ACATCC, the binding signal was 2.29 fold enrichment (6-mer frequency, TF over GST control). With TTTTGT the binding signal was 1.36 fold enrichment (6-mer frequency, TF over GST control). For ACATAA, the binding signal was 1.14 fold enrichment (6-mer frequency, TF over GST control). For TTCTCG, the binding signal was 1.5 fold enrichment (6-mer frequency, TF over GST control). For AAATCT, the binding signal was 1.25 fold enrichment (6-mer frequency, TF over GST control). For TTCTCC, the binding signal was 1.63 fold enrichment (6-mer frequency, TF over GST control). In the case of CTTGCG, the binding signal is reported as 1.51 fold enrichment (6-mer frequency, TF over GST control). With ACGTTC the binding signal was 1.29 fold enrichment (6-mer frequency, TF over GST control). AATTAA was tested, and the binding signal was 1.26 fold enrichment (6-mer frequency, TF over GST control). With GTTCCT the binding signal was 1.48 fold enrichment (6-mer frequency, TF over GST control). With ACTTAT the binding signal was 1.53 fold enrichment (6-mer frequency, TF over GST control). AATTTA was tested, and the binding signal was 1.22 fold enrichment (6-mer frequency, TF over GST control). CACGAT was tested, and the binding signal was 1.24 fold enrichment (6-mer frequency, TF over GST control). In the case of CTCTCT, the binding signal is reported as 1.74 fold enrichment (6-mer frequency, TF over GST control). GCCTAC was tested, and the binding signal was 1.38 fold enrichment (6-mer frequency, TF over GST control). With GCCTCG the binding signal was 1.32 fold enrichment (6-mer frequency, TF over GST control). In the case of AACTAG, the binding signal is reported as 1.02 fold enrichment (6-mer frequency, TF over GST control).

What follows are sequences tested against T2, ETV2 (Homo sapiens, UniProt O00321 1-342) in the same assay as above. Settings: protein: recombinant; tags: N-terminal GST; dsDNA, one strand shown.
T2 sequence: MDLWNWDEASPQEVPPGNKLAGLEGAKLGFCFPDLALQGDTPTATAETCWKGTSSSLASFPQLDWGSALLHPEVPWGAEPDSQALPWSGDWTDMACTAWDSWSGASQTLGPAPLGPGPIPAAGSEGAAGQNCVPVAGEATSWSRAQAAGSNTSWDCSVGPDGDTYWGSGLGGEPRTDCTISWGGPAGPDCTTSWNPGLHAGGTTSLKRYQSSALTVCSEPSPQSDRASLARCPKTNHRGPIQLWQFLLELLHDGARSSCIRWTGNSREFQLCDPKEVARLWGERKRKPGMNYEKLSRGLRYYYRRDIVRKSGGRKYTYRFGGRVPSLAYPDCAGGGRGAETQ
Summary of the method: as §1
TTTTCC was tested, and the binding signal was 1.88 fold enrichment (6-mer frequency, TF over GST control). CGATTA was tested, and the binding signal was 1.13 fold enrichment (6-mer frequency, TF over GST control). TATTTT was tested, and the binding signal was 1.45 fold enrichment (6-mer frequency, TF over GST control). With TCCTCG the binding signal was 1.66 fold enrichment (6-mer frequency, TF over GST control). For GTTGCT, the binding signal was 1.26 fold enrichment (6-mer frequency, TF over GST control). TCCGCC was tested, and the binding signal was 1.48 fold enrichment (6-mer frequency, TF over GST control). With TCTCTG the binding signal was 1.45 fold enrichment (6-mer frequency, TF over GST control). TTTAAC was tested, and the binding signal was 1.24 fold enrichment (6-mer frequency, TF over GST control). ATTGCA was tested, and the binding signal was 1.31 fold enrichment (6-mer frequency, TF over GST control). In the case of ACGTCT, the binding signal is reported as 1.18 fold enrichment (6-mer frequency, TF over GST control). With TCTACT the binding signal was 1.31 fold enrichment (6-mer frequency, TF over GST control). For TCATCC, the binding signal was 1.44 fold enrichment (6-mer frequency, TF over GST control). With TATCGA the binding signal was 1.44 fold enrichment (6-mer frequency, TF over GST control). With CTACTC the binding signal was 1.38 fold enrichment (6-mer frequency, TF over GST control). In the case of AATTAC, the binding signal is reported as 1.38 fold enrichment (6-mer frequency, TF over GST control). TCTGGC was tested, and the binding signal was 1.28 fold enrichment (6-mer frequency, TF over GST control). With CCCGAC the binding signal was 1.46 fold enrichment (6-mer frequency, TF over GST control). CAAGAT was tested, and the binding signal was 1.09 fold enrichment (6-mer frequency, TF over GST control). TTAGCA was tested, and the binding signal was 1.27 fold enrichment (6-mer frequency, TF over GST control). In the case of CATTTG, the binding signal is reported as 1.29 fold enrichment (6-mer frequency, TF over GST control).
